Measured values reported in ChEMBL document CHEMBL2218924, “A broad activity screen in support of a chemogenomic map for kinase signalling research and drug discovery” (Biochem J, 2013).

These molecules were tested against T1, Phosphorylase b kinase gamma catalytic chain, liver/testis isoform (Homo sapiens) (UniProt P15735). Conditions: at 1 µM.
T1 sequence (whole entry): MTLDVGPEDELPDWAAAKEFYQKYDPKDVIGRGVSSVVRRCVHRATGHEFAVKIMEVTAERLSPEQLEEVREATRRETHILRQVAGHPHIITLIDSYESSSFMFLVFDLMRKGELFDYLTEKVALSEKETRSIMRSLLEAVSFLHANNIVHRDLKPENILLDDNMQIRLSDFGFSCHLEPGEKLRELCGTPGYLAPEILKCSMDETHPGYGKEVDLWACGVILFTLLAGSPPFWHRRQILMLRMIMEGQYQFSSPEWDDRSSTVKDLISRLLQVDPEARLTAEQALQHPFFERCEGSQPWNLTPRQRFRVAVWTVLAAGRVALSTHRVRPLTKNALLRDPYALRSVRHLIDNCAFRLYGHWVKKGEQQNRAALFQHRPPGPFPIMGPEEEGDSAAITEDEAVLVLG

SMILES	residual activity
COc1ccc(CNc2nc(N(CCO)CCO)nc3c2ncn3C(C)C)cc1	122%
O=C1NC(=O)c2c1c1c3ccccc3[nH]c1c1[nH]c3cc(Br)ccc3c21	114%
O=C1Nc2ccccc2/C1=C1/Nc2ccccc2/C1=N\OCCC(O)CO (stereo not given)	21%
COc1cccc(-c2cc(=O)c3ccccc3o2)c1N	113%
CO[C@H]1C[C@@H]2CC[C@@H](C)[C@@](O)(O2)C(=O)C(=O)N2CCCC[C@H]2C(=O)O[C@H]([C@H](C)C[C@@H]2CC[C@@H](O)[C@H](OC)C2)CC(=O)[C@H](C)/C=C(\C)[C@@H](O)[C@@H](OC)C(=O)[C@H](C)C[C@H](C)/C=C/C=C/C=C/1C	94%
CC(=O)O/N=C1\C(=C2\C(=O)Nc3cc(Br)ccc32)Nc2ccccc21	92%
O=[N+]([O-])c1ccc(-c2nc(-c3ccc(F)cc3)c(-c3ccncc3)[nH]2)cc1	98%
COc1cc2ncnc(Nc3ccc(O)c(Br)c3)c2cc1OC	97%
N#Cc1cnc2cnc(NCc3cccnc3)cc2c1Nc1ccc(F)c(Cl)c1	3%
Cc1ccc(NC2=CC(=O)c3sc(C)nc3C2=O)cc1	114%
CC[n+]1c(/C=C/N(C)c2ccccc2)n(-c2ccccc2)c2ccc(-c3nc4ccccc4s3)cc21	93%
O=c1c2ccccc2[nH]c(=S)n1CCN1CCC(=C(c2ccc(F)cc2)c2ccc(F)cc2)CC1	103%
COc1ccc(OC)c2c(=S)c3ccccc3[nH]c12	119%
Cn1cnc2cc3c(Nc4cccc(Br)c4)ncnc3cc21	95%
NC(=O)c1ccc2[nH]c(-c3ccc(Oc4ccc(Cl)cc4)cc3)nc2c1	89%
Oc1n[nH]c2nnc(-c3c(-c4ccccc4)nn4ccccc34)cc12	116%
COc1ccc(C(=O)Nc2sc3c(c2C(N)=O)CCCC3)cc1OC	78%
COc1cc2ncnc(Nc3ccc(Oc4ccccc4)cc3)c2cc1OC	95%

SMILES	residual activity
Nc1cccc(-c2cc3c(Oc4cccc(O)c4)ncnc3[nH]2)c1	120%
O=Nc1c(-c2c(O)[nH]c3ccccc23)[nH]c2ccccc12	25%
Cc1nc(-c2ccccc2)c(-c2ccncc2)o1	109%
CNc1cc2c(Nc3cccc(Br)c3)ncnc2cn1	104%
O=C1Nc2cc(Br)ccc2/C1=C1/Nc2ccccc2/C1=N\O	55%
Cc1ccc(S(=O)(=O)/C=C/C#N)cc1	114%
CC(C)n1cnc2c(NCc3ccccc3)nc(NCCCO)nc21	96%
CCC(=O)Nc1ccc2ncnc(Nc3cccc(Br)c3)c2c1	90%
C[C@@H](N)[C@H]1CC[C@H](C(=O)Nc2ccncc2)CC1	101%
O=C1NC(=O)c2cc(Nc3ccc(F)cc3)c(Nc3ccc(F)cc3)cc21	93%
CO[C@H]1[C@@H](OC)C[C@H](C)[C@@H](OC)C2=CC(=O)C=C(NC(=O)/C(C)=C/C=C/[C@H](OC)[C@@H](OC(N)=O)/C(C)=C/[C@@H]1C)C2=O	97%
Oc1ccc(Nc2nc(-c3ccc(Cl)cc3)cs2)cc1	129%
O=c1cc(-c2cccc3c2Sc2ccccc2S3)oc(N2CCOCC2)c1	96%
O=C1NC(=O)/C(=C/c2ccc3c(c2)OC(F)(F)O3)S1	85%
Ic1cccc(CSc2nnc(-c3ccncc3)o2)c1	106%
Cn1nc2c3c(cccc31)C(=O)c1ccccc1-2	102%
CC(C)n1cnc2/c(=N/c3cccc(Cl)c3)nc(NCCO)[nH]c21	52%
